A number with no mark means an inactive call. Inconclusive results are not listed. Entries that show only a call come without a potency. Activity calls are given as the source filed them. Unless noted, the call rests on the fitted dose curve.
Tests used:
[1] = Nuclear factor erythroid 2-related factor 2/antioxidant responsive element (Nrf2/ARE) small molecule agonists: qHTS cell viability counter screen in human keratinocytes (AID 1919968; active means well fitted curve in the direction sought with a large enough effect in the repeat runs; an effect the other way counts as inactive or inconclusive; further: nearly all actives have a fitted effect of over 55% in size; further: potency means the concentration at half of the fitted maximal effect)
Method in brief: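 HaCaT ARE reporter line, 1,500 cells/well; 5 h settle, 37 C/5% CO2; cpd in DMSO pinned; 23 h exposure; CellTiter-Fluor, 1 h; fluorescence.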

[2] = Nuclear factor erythroid 2-related factor 2/antioxidant responsive element (Nrf2/ARE) small molecule agonists: luciferase reporter gene qHTS assay in human keratinocytes (AID 1919969); further: nearly all actives have a fitted effect of over 35% in size; further: potency means the concentration at half of the fitted maximal effect
[3] = target: Gonadotropin-releasing hormone receptor (Homo sapiens) (UniProt P30968); assay: Human gonadotropin-releasing hormone receptor (GnRHR) small molecule agonists, calcium flux assay in GnRHR-HEK293 cells (AID 1920063); further: nearly all actives have a fitted effect of over 35% in size
Sequence of Gonadotropin-releasing hormone receptor (Homo sapiens) (P30968 whole entry, looked up): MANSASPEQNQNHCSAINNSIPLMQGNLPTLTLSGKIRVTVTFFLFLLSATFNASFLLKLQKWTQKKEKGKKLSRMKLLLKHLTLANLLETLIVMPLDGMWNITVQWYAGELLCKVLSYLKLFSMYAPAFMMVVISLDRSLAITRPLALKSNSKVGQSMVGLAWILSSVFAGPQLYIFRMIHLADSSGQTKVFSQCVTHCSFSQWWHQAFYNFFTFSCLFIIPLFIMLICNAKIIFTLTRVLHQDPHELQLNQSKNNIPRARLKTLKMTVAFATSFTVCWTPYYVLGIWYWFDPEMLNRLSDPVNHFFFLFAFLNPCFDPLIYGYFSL
Method in brief: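 GnRHR-HEK293, 1500 cells/well, 18 h 37 C/5% CO2; Ca dye 1 h 37 C; cpd pinned (DMSO), agonist mode; kinetic FL 480/540, 3 min, 1 s reads; 15 conc, n=3.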

[4] = target: KiSS-1 receptor (Homo sapiens) (UniProt Q969F8); assay: Human kisspeptin (KISS1R) small molecule agonists, calcium flux assay in KISS1R-HEK293 cells (AID 1920064; active means well fitted curve in the direction sought with a large enough effect in the repeat runs; an effect the other way counts as inactive or inconclusive)
Sequence of KiSS-1 receptor (Homo sapiens) (Q969F8 whole entry, looked up): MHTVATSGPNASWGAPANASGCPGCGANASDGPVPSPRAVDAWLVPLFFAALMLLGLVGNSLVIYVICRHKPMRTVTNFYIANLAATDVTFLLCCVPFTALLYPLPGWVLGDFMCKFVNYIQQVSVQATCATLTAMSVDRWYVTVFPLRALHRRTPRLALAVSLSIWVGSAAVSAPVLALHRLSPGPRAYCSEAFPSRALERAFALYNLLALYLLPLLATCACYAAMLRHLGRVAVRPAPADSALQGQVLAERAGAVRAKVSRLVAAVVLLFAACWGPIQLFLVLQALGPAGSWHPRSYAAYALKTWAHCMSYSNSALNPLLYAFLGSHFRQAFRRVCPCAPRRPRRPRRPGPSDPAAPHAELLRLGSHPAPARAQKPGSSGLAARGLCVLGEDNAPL
Method in brief: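 Stable human KISS1R HEK293 line; 18 h plating, 37 C/5% CO2; calcium dye 1 h 37 C; compound pin transfer; kinetic fluorescence Ex/Em 480/540, 3 min.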

[5] = G protein-coupled receptor (GPCR) small molecule agonists, calcium flux assay: HEK293 wild type cell line counter screen (AID 1920065)
Method in brief: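 Kinetic fluorescence at Ex/Em 480/540, recorded every second over 3 min, served as the read-out after compound addition. Each compound was tested at 15 concentrations in triplicate on cells pre-loaded with calcium dye for 1 h.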

[6] = p53 small molecule agonists, cell-based qHTS assay with human liver microsomes (AID 1963577);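 further: p53 response element beta-lactamase reporter cells with liver microsomes plus NADPH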
Method in brief: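 HLM-supplemented p53RE-bla reporter assay: 16 h compound exposure at 37 C, microsomes and NADPH each 0.5 mg/mL final, read by fluorescence intensity.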

[7] = p53 small molecule agonists, cell-based qHTS assay with rat liver microsomes (AID 1963578)
Method in brief: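 Quantitative HTS of the Tox21 10K library: p53RE-bla cells, rat liver microsomes plus NADPH at 0.5 mg/mL final each, 16 h at 37 C, beta-lactamase fluorescence detection.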

[8] = p53 small molecule agonists, cell-based qHTS assay with human liver microsomes: qHTS cell viability counter screen (AID 1963579); further: nearly all actives have a fitted effect of over 45% in size
Method in brief: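 Viability of p53RE-bla cells is measured as CellTiter-Glo luminescence following a 16 h, 37 C incubation with compound, liver microsomes from human donors and NADPH.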

[9] = p53 small molecule agonists, cell-based qHTS assay with rat liver microsomes: qHTS cell viability counter screen (AID 1963580); further: nearly all actives have a fitted effect of over 45% in size
Method in brief: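 HCT-116 p53RE-bla, 4,000 cells/well, 5 h pre-incubation; cpd + rat liver microsomes 0.5 mg/mL + NADPH 0.5 mg/mL (final); 16 h, 37 C; CellTiter-Glo, 30 min RT; luminescence.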

[10] = p53 small molecule agonists, cell-based qHTS assay: qHTS cell viability counter screen (AID 1963581); further: nearly all actives have a fitted effect of over 45% in size
Method in brief: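 HCT-116 p53RE-bla cells, 4,000/well, plated 5 h before compound pin transfer; 16 h at 37 C; bla substrate 2 h RT; then CellTiter-Glo, 30 min RT, luminescence.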

[11] = p53 small molecule agonists, cell-based qHTS assay (AID 1963582; active means well fitted activation curve with a large enough effect in the signal ratio in the repeat runs, not every such curve was filed as active; the % refers to the signal ratio; further: potency means the concentration at half of the fitted maximal effect)
Method in brief: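 Reporter line: p53RE-bla. Pre-incubation 5 h, 37 C, 5% CO2; compound (DMSO, pin tool) 16 h, 37 C; B/G FRET substrate 2 h RT; fluorescence intensity read.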

[12] = target: 5-hydroxytryptamine receptor 2A (Homo sapiens) (UniProt P28223); assay: 5-hydroxytryptamine receptor 2A (HTR2A) small molecule antagonists, cell-based qHTS assay (AID 1963586); further: nearly all actives have a fitted effect of over 45% in size
Sequence of 5-hydroxytryptamine receptor 2A (Homo sapiens) (P28223 whole entry, looked up): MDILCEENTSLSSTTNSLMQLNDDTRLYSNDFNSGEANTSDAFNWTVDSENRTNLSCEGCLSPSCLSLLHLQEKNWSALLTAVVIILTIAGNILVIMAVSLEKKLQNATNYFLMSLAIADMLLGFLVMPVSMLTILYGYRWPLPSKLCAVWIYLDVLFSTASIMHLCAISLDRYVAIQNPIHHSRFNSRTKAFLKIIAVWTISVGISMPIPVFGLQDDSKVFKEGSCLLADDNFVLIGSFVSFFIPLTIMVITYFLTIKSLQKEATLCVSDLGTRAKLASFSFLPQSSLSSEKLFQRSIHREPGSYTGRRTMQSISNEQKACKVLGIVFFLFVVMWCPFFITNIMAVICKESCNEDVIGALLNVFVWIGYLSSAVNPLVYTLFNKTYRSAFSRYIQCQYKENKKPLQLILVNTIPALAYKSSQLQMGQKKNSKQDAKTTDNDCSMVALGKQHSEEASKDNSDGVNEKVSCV
Method in brief: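 Antagonist-mode intracellular calcium assay: DOI (4 nM) added after 5 min compound pre-incubation at room temperature to dye-loaded HTR2A-CHO cells. Fluorescence followed for 3 min, sampled every second.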

[13] = target: 5-hydroxytryptamine receptor 2A (Homo sapiens) (UniProt P28223); assay: 5-hydroxytryptamine receptor 2A (HTR2A) small molecule agonists, cell-based qHTS assay (AID 1963587); further: nearly all actives have a fitted effect of over 30% in size
Method in brief: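 Kinetic calcium-flux fluorescence (2 min, 1 sec intervals) after compound addition in agonist mode. HTR2A-CHO cells were cultured 18 h, then dye-loaded 1 h at 37 C.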

[14] = target: Muscarinic acetylcholine receptor M1 (Homo sapiens) (UniProt P11229); assay: Cholinergic receptor muscarinic 1 (CHRM1) small molecule antagonists, cell-based qHTS assay (AID 1963588); further: nearly all actives have a fitted effect of over 40% in size; further: potency means the concentration at half of the fitted maximal effect
Sequence of Muscarinic acetylcholine receptor M1 (Homo sapiens) (P11229 whole entry, looked up): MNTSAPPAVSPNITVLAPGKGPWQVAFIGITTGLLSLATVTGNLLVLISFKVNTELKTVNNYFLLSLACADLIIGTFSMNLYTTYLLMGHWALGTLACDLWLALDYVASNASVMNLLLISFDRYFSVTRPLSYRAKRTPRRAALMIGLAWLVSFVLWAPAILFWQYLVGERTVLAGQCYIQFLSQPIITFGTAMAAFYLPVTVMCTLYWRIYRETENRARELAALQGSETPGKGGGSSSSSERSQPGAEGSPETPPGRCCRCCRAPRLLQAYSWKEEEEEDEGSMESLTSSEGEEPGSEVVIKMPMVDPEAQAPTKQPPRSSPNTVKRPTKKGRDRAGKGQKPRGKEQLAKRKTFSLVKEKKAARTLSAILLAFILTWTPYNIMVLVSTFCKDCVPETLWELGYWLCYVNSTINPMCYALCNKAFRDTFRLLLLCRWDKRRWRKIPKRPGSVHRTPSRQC
Method in brief: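 CHRM1-CHO calcium-flux assay, antagonist mode. Cells were seeded 18 h, dye-loaded 1 h at 37 C and given compound for 5 min at RT, then acetylcholine was added at 50nM. FDSS fluorescence was read 3 min; 15 concentrations, three runs.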

[15] = target: Muscarinic acetylcholine receptor M1 (Homo sapiens) (UniProt P11229); assay: Cholinergic receptor muscarinic 1 (CHRM1) small molecule agonists, cell-based qHTS assay (AID 1963589); further: nearly all actives have a fitted effect of over 35% in size
Method in brief: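 Human M1 in stable CHO line; 18 h plating, 1 h dye load 37 C; cpd added (agonist mode); Ca2+ fluorescence kinetic read, 1 s intervals; 15 conc, 3 runs.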

[16] = cAMP Responsive Elements (CRE) small molecule antagonists, cell-based qHTS assay (AID 1963591; active means well fitted inhibition curve with a large enough effect in the signal ratio in the repeat runs, not every such curve was filed as active; the % refers to the signal ratio)
Method in brief: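 Beta-lactamase reporter read by FRET substrate (LiveBLAzer B/G) after 2 h at room temperature. CRE-bla HEK293T cells had received compound plus 0.25 uM (final) NKH477 for 3 h at 37 °C.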

[17] = target: Beta-2 adrenergic receptor (Homo sapiens) (UniProt P07550); assay: Adrenergic beta2 receptor (ADRB2) small molecule antagonists, cell-based qHTS assay (AID 1963592); further: series mostly up to about 92 µM; nearly all actives have a fitted effect of over 50% in size
Sequence of Beta-2 adrenergic receptor (Homo sapiens) (P07550 whole entry, looked up): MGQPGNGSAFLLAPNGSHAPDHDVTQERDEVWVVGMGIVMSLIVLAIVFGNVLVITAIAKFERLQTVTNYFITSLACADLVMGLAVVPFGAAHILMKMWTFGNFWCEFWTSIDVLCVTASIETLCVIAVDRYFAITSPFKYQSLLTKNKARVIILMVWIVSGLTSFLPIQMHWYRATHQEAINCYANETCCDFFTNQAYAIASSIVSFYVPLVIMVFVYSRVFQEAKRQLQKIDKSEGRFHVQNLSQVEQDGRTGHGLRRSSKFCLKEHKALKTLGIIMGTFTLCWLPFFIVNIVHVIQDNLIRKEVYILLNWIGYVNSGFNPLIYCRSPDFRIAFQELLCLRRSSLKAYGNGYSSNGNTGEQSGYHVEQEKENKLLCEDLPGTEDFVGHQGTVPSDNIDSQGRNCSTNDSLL
Method in brief: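 Cells (CHO, stable ADRB2 overexpression) incubated 18-20hr at 37C; compounds added from DMSO; agonist mix (1nM isoproterenol, 100uM IBMX, 25uM Ro-20-1724) added; 0.5hr RT; d2-cAMP and anti-cAMP-cryptate added; 1hr RT; 665/615 nm read.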

[18] = target: D(2) dopamine receptor (Homo sapiens) (UniProt P14416); assay: Dopamine D2 receptor (DRD2) small molecule agonists, cell-based qHTS assay (AID 1963594); further: nearly all actives have a fitted effect of over 35% in size
Sequence of D(2) dopamine receptor (Homo sapiens) (P14416 whole entry, looked up): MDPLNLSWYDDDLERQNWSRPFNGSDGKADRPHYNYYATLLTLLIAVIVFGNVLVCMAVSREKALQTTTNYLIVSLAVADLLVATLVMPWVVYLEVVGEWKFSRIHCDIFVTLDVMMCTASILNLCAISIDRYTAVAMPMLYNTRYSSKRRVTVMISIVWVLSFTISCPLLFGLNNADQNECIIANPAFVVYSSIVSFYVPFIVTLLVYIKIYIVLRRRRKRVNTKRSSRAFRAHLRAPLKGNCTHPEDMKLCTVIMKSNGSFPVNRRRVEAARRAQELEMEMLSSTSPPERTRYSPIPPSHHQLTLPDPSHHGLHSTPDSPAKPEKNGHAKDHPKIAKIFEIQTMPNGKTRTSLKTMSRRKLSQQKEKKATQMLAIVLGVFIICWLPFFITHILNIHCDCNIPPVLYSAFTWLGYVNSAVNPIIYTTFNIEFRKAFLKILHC
Method in brief: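 cAMP accumulation in DRD2-HEK293 cells measured by HTRF after 1 h detection; compounds added 10 min before NKH477 (200nM […]) forskolin-analogue stimulation, 30 min at room temperature, with Ro20-1724 present at 0.1 mM final.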

[19] = target: D(2) dopamine receptor (Homo sapiens) (UniProt P14416); assay: Dopamine D2 receptor (DRD2) small molecule antagonists, cell-based qHTS assay (AID 1963595; active means well fitted inhibition curve with a large enough effect in the signal ratio in the repeat runs, with a control signal flat; the % refers to the signal ratio)
Method in brief: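 Stable D2 receptor HEK293 line, 24 h after seeding. Compound preincubated 10 min, then quinpirole (12 nM) with forskolin analogue NKH477 (200 nM), 30 min, room temperature. Detection by time-resolved FRET of cAMP.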

[20] = cAMP Responsive Elements (CRE) small molecule agonists, cell-based qHTS assay (AID 1963590)
Method in brief: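 HEK 293T CRE-bla, 2,000 cells/well, 18 h preincubation 37 C/5% CO2; cpds (DMSO) pinned, 3 h; LiveBLAzer B/G FRET substrate, 2 h RT.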

SMILES | Potency [1] | Potency [2] | Potency [3] | outcome [4] | outcome [5] | Potency [6] | Potency [7] | Potency [8] | Potency [9] | Potency [10] | Potency [11] | Potency [12] | Potency [13] | Potency [14] | Potency [15] | Potency [16] | Potency [17] | Potency [18] | Potency [19] | Potency [20]
CCCCOC(=O)[C@@H](C)Oc1ccc(Oc2ccc(C(F)(F)F)cn2)cc1 | inactive | inactive | inactive | inactive | inactive | inactive | inactive | inactive | inactive | inactive | inactive | inactive | inactive | inactive | inactive | inactive | inactive | inactive | inactive | –
NCc1ccco1 | inactive | inactive | inactive | inactive | inactive | inactive | inactive | inactive | inactive | inactive | inactive | inactive | inactive | inactive | inactive | inactive | inactive | inactive | inactive | –
CC(C)=CCC/C(C)=C\C#N | inactive | inactive | inactive | inactive | inactive | inactive | inactive | inactive | inactive | inactive | inactive | inactive | inactive | inactive | inactive | inactive | inactive | inactive | inactive | –
CO/N=C(\C(=O)O)c1csc(NC(=O)CCl)n1 | inactive | inactive | inactive | inactive | inactive | inactive | inactive | inactive | inactive | inactive | inactive | inactive | inactive | inactive | inactive | inactive | – | inactive | inactive | –
N=C1N=C(N)c2ccccc21 | 61.1 µM (active) | 27.3 µM (active) | inactive | inactive | inactive | inactive | inactive | inactive | inactive | inactive | 36.3 µM (active) | inactive | inactive | inactive | inactive | inactive | inactive | inactive | inactive | –
CNCc1ccccc1 | inactive | inactive | inactive | inactive | inactive | inactive | inactive | inactive | inactive | inactive | inactive | inactive | inactive | inactive | inactive | inactive | inactive | inactive | inactive | –
Cc1cscn1 | inactive | inactive | inactive | inactive | inactive | inactive | inactive | inactive | inactive | inactive | inactive | inactive | inactive | inactive | inactive | inactive | inactive | inactive | inactive | –
CCOC(=O)C1CC(=O)C(=C(O)C2CC2)C(=O)C1 (configuration not stated) | inactive | inactive | inactive | inactive | inactive | inactive | inactive | inactive | inactive | inactive | inactive | inactive | inactive | inactive | inactive | inactive | inactive | inactive | inactive | –
CC(=O)N/N=C/c1ccc([N+](=O)[O-])o1 | inactive | 33.5 µM (active) | inactive | inactive | inactive | inactive | inactive | inactive | inactive | inactive | inactive | inactive | inactive | 0.0326 µM (active) | inactive | – | – | inactive | inactive | inactive
O=C1c2cccc(O)c2C(=O)c2c(O)cc(CO)cc21 | inactive | 13.7 µM (active) | inactive | inactive | inactive | inactive | inactive | inactive | inactive | inactive | inactive | inactive | inactive | inactive | inactive | inactive | inactive | inactive | inactive | –
COC(C)OC | inactive | inactive | inactive | inactive | inactive | inactive | inactive | inactive | inactive | inactive | inactive | inactive | inactive | inactive | inactive | inactive | inactive | inactive | inactive | –
C[C@]12CCC(=O)C=C1CC[C@@H]1[C@@H]2CC[C@@]2(C)[C@H]1CC[C@]2(O)C(=O)CO | inactive | inactive | inactive | inactive | inactive | inactive | inactive | inactive | inactive | inactive | inactive | inactive | inactive | inactive | inactive | – | inactive | inactive | – | –
O=CN1CCOCC1 | inactive | inactive | inactive | inactive | inactive | inactive | inactive | inactive | inactive | inactive | inactive | inactive | inactive | inactive | inactive | inactive | inactive | inactive | inactive | –
CCCCC(CC)COC(=O)COc1ccc(Cl)cc1Cl (configuration not stated) | inactive | inactive | inactive | inactive | inactive | inactive | inactive | inactive | inactive | inactive | inactive | inactive | inactive | inactive | inactive | inactive | inactive | inactive | inactive | –

Source: PubChem BioAssay (Tox21)
